# Tested on: MKNK1
# Conditions: concentration: 1 μM,replicates: in singlicate; n = 1
# 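Also: KINOMEscan kinase panel screen.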
row,Structure (SMILES),%Inh [%]
1,Cl.Oc1cc(-c2nc(-c3ccccc3)[nH]c2-c2ccncc2)ccc1Cl [SB-386023],0
2,Cc1cc(C(=O)Nc2ccc(Oc3ccc4nc(NC(=O)C5CC5)cn4n3)cc2)nn1-c1ccccc1,1
3,O=C(NCCNc1ccnc(NCc2ccc(F)cc2)n1)c1cc2ccccc2s1 [GSK1379944],8
4,C[C@@H](Oc1cc(-c2cnn(C3CCNCC3)c2)cnc1N)c1c(Cl)ccc(F)c1Cl,0
5,CNC(=O)c1ccccc1Sc1ccc2c(/C=C/c3ccccn3)n[nH]c2c1,0
6,C=CC(=O)Nc1cc2c(Nc3ccc(F)c(Cl)c3)ncnc2cc1OCCCN1CCOCC1 [GW781483],0
7,CC(C)Nc1cc(-c2ccc3c(N)n[nH]c3c2)nc(N)n1 [GSK2221681],31
8,Nc1nc(Nc2ccccc2)cc(-c2ccc3c(N)n[nH]c3c2)n1 [GSK2225749],9
9,CN(C)CC(O)COc1ccc(Nc2nccc(-c3cnn4nc(N5CCOCC5)ccc34)n2)cc1 (stereo not drawn) [GW767488],41
10,Cc1cc2cn[nH]c2cc1-c1cccc2c(N)c(C(N)=O)nnc12,11
11,O=C(NCCCN1CCOC1=O)c1cnc(NCc2cc(Cl)ccc2Cl)nc1NC1CCCC1,11
12,CCn1c(-c2nonc2N)nc2c(C#CC(C)(C)O)nc(OCCN)cc21.Cl.Cl [GSK902056],0
13,Cc1n[nH]c2ccc(-c3cc(OC[C@@H](N)Cc4ccccc4)cnc3-c3ccoc3)cc12.O=C(O)C(F)(F)F.O=C(O)C(F)(F)F [GSK507358],0
14,CN(C)CCOc1ccc(-c2cc(-c3c[nH]nc3-c3ccccn3)ccn2)cc1 [GW835314],0
15,Cl.Cl.NC[C@H](CC1CCCCC1)NC(=O)c1cc(Br)c(-c2ccnc3[nH]ccc23)s1 [GSK1581427],13
16,CC(C)N1C(=O)Cc2cc(Nc3ncc(C(F)(F)F)c(NCc4cccc(S(C)(=O)=O)c4)n3)ccc21,3
17,NC(=O)c1cc(-c2ccccc2)cc2c(C3CCNCC3)c[nH]c12 [GSK301362],0
18,Cc1ccc2c(-c3ccncc3)c(-c3ccc(F)cc3)nn2c1.Cl [GW461484],23
19,COc1ccc(C[C@@H](CN)NC(=O)c2cc(Br)c(-c3ccnc4[nH]ccc34)s2)cc1.Cl.Cl [GSK1389063],13
20,Cl.Cl.Nc1nc(-c2ccc3c(N)n[nH]c3c2)cc(N2CCCC(NC(=O)c3ccccc3)C2)n1 (stereo not drawn) [GSK2286775],12
21,CCN(CC)CCOc1ccc(Nc2ncc3cc(-c4c(Cl)cccc4Cl)c(=O)n(C)c3n2)cc1 [SB-601273],90
22,CCN(CC)CCCCNc1ncc2cc(-c3c(Cl)cccc3Cl)c(NC(=O)NC(C)(C)C)nc2n1,1
23,Cc1ccc(-n2nc(C(C)(C)C)cc2NC(=O)Nc2ccc(OCCN3CCOCC3)c3ccccc23)cc1 [GW839464],14
24,C[C@@H]1CCN(C(=O)CC#N)C[C@@H]1N(C)c1ncnc2[nH]ccc12,0
25,C[C@H]1Oc2cc(cnc2N)-c2c(nn(C)c2C#N)CN(C)C(=O)c2ccc(F)cc21,0
26,Cc1occc1-c1nc(N)c(OC[C@@H](N)Cc2c[nH]c3ccccc23)cc1-c1cc2c(C)n[nH]c2cn1 [GSK1660450],0
27,Cl.Cl.NC[C@H](Cc1ccc(C(F)(F)F)cc1)NC(=O)c1cc(Br)c(-c2ccnc3[nH]ccc23)s1 [GSK1487252],0

# From article PMC5540273 (PLoS ONE, 2017)
